From PubChem BioAssay AID492998 (Southern Research Specialized Biocontainment Screening …, 2010)
Out of some 2,300 compounds screened, about 550 (24%) were called active. A selection follows. Results with a measured potency or affinity are listed apart. A number with no mark means an inactive call. How the calls were made is not given here.

Assay: Vero E6 cell cytotoxicity, dose response, cytotoxicity control for non-replicating M. tuberculosis project, secondary assay (AID 492998);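 further: 100% = vehicle-treated cells and 0% = background wells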
Conditions: series mostly up to 20 µM; viability: at the top concentration

Compound	viability
N=c1oc2ccc(Cl)cc2cc1C(=O)NC1CCCCCC1	99.1%
COc1cc2c(cc1OC)CN(CCC(=O)c1ccc(Br)cc1)CC2	88.3%
CC1(C)C[C@H]2C=C(C=O)[C@]3(C=O)C[C@]3(C)[C@H]2C1	96.4%
CCc1ccc(C(=O)COC(=O)c2ccc(Cl)nc2)cc1	105%
O=C(OCc1nnc(-c2ccccc2)o1)c1ccc(Br)o1	92.2%
Nn1c(SCCOc2ccc(Cl)cc2)nnc1-c1cccnc1	94.8%
COc1ccc(C(=O)COC(=O)c2ccc([N+](=O)[O-])s2)cc1OC	84.3%
COc1cc(C=O)ccc1OCCOCCOc1ccc(Cl)cc1	103%
COC(=O)CCc1nc2c(C#N)c(-c3ccc(Cl)cc3)ccn2n1	105%
O=C(Nc1ccc(Br)cc1)c1cc([N+](=O)[O-])cc([N+](=O)[O-])c1	98.3%
O=C(NCC1CCCCC1)c1ccco1	101%
Oc1ccccc1-c1nnc(COc2ccccc2)o1	78.1%
COc1ccc(NC(=O)c2ccc(-c3ccc([N+](=O)[O-])cc3)o2)cc1OC	106%
CC12CN3CC(C)(CN(C1)C3c1ccc([N+](=O)[O-])o1)C2 (stereo not given)	92.9%
O=[N+]([O-])c1ccc(CN2CCN(c3ccc(Cl)cc3)CC2)o1	108%
Cc1cccc(NC(=O)c2n[nH]c([N+](=O)[O-])c2Br)c1C	102%
CC1CC(C)CN(C(=O)COC(=O)c2ccc([N+](=O)[O-])o2)C1 (stereo not given)	96.2%
Cc1cccc(NCCC(=O)c2ccc([N+](=O)[O-])cc2)c1C	75.4%
Cc1ccc(CCC(=O)Nc2ccc(C)c(C)c2)o1	103%
Cc1cccc(CSc2nnc(-c3ccco3)o2)c1	99.6%
CC(C)(C)c1ccc(OCCCC(=O)NC2=NCCS2)cc1	86%
Cc1ccc(NC(=O)COc2ccccc2)cc1Cl	101%
O=C(NCCC1=CCCCC1)c1coc(=O)c(Br)c1	106%
O=C(COC(=O)c1ccc(Br)o1)Nc1ncc([N+](=O)[O-])s1	105%
COC(=O)c1ccc(COC(=O)CCS(=O)(=O)c2ccc(C)cc2)cc1	99.5%

Compound	viability
CCOC(=O)CC(=O)Nc1ccc(C(=O)OCC)cc1	107%
C=CCc1ccc2oc(C(=O)OCC)cc(=O)c2c1O	93.4%
CCNC(=O)NC(=O)C(C)OC(=O)CCCSc1nc2ccccc2s1 (stereo not given)	99%
Cc1cccc(C)c1NC(=O)COC(=O)CCc1c[nH]c2ccccc12	103%
O=S1(=O)N=C(N/N=C/C=C/c2ccccc2)c2ccccc21	82.8%
O=C(Nc1ccc([N+](=O)[O-])cc1)c1ccc(Cn2cc([N+](=O)[O-])cn2)cc1	82.7%
COCCn1c(C)cc(C(=O)COC(=O)c2ccc([N+](=O)[O-])o2)c1C	82%
O=C(Nc1ccccc1F)c1ccc(CSc2ccccc2)o1	96.3%
Cc1cc(C(=O)N/N=C/c2ccc([N+](=O)[O-])o2)c(C)o1	79.9%
Cc1[nH]c2ccccc2c1C(=O)C(C)OC(=O)c1ccc([N+](=O)[O-])o1 (stereo not given)	80.2%
Cc1ccc(NC(=O)c2noc(C(C)C)c2[N+](=O)[O-])cc1	90.1%
Cc1cc(C)c(C(=O)COC(=O)c2ccc([N+](=O)[O-])o2)cc1C	104%
CCCCC1CCC(C(=O)Nc2ccc(S(=O)(=O)Nc3nccs3)cc2)CC1 (stereo not given)	101%
CCCOC(=O)c1ccc(NC(=O)c2ccccc2OC)cc1	97.1%
CCOC(=O)C1CCN(Cc2ccc(-c3ccccc3)cc2)CC1	116%
OC(C#CCN1CCOCC1)c1cccs1 (stereo not given)	97.2%
C=CCNc1nnc(Sc2ncccc2[N+](=O)[O-])s1	88.3%
S=C1CN=C(c2ccccc2)c2cc(Cl)ccc2N1	106%
CC(C)Oc1ccc(C(=O)CCN2CCCCC2)cc1	88.4%
Cc1ccc(CCC(=O)Nc2cc(Cl)ccc2Cl)o1	95.9%
CCOc1ccc(CC(=O)N2N=C(C)CC2(O)C(F)(F)F)cc1 (stereo not given)	94.2%
O=C(NCc1ccc(F)cc1)c1ccc(Br)o1	95.5%
CCn1nnc(NC(=O)COc2ccc(C3CCCCC3)cc2)n1	98.9%
Cc1ccc(OCC(=O)N/N=C/c2ccc([N+](=O)[O-])o2)cc1	94.7%
CCn1nnc(NC(=O)c2ccc(-c3ccc(Cl)cc3)o2)n1	96.3%

Compound	viability
O=C(c1ccc([N+](=O)[O-])o1)N1CCN(Cc2ccccc2)CC1	89.4%
O=C(NCCC1=CCCCC1)c1ccc(F)cc1	102%
O=C(CCC1CCCC1)Nc1ccc(Br)cn1	80.5%
O=C(c1cc(F)ccc1F)C1CCCN(Cc2ccc3nonc3c2)C1 (stereo not given)	85%
CC(C)Cn1c(N)c(C(=O)COC(=O)c2cnc(Cl)c(Cl)c2)c(=O)n(C)c1=O	92.2%
COc1cc(N=c2ssnc2Cl)cc(OC)c1	101%
CCOC(=O)COc1ccc2c(=O)cc(-c3ccccc3)oc2c1	111%
COC(=O)C(C)Oc1ccc2cc(-c3ccccc3)c(=O)oc2c1 (stereo not given)	109%
Cc1ccccc1OCC(=O)OCC(=O)c1ccc[nH]1	101%
Cc1ccc(-c2nnc(-c3cccs3)o2)cc1	95.6%
Fc1ccc(-c2nnc(-c3ccc(F)cc3)o2)cc1	97.5%
Fc1ccc(-c2nnc(CSc3nnc(-c4cccs4)o3)o2)cc1	100%
COc1cccc(OCc2nnc(-c3cccs3)o2)c1	108%
Cc1cc(C(=O)N/N=C/c2ccc(OC(=O)c3ccccc3Br)cc2)n[nH]1	92.3%
Oc1oc(-c2ccco2)nc1C=Nc1cccc(Cl)c1	93.7%
CCc1cc(C(c2ccncc2)N2CCN(C)CC2)c(NC(=O)c2ccccc2)s1 (stereo not given)	101%
CCOC(=O)C1(CC2CCCCO2)CCN(Cc2nccn2-c2ccc(OC)cc2)CC1 (stereo not given)	106%
COC12C(COC(N)=O)C3=C(C(=O)C(C)=C(N)C3=O)N1CC1C2N1C (stereo not given)	79.6%
c1ccc(C2=Nc3ccccc3OC2)cc1	98.2%
Cc1cc2nc(/N=C(\N)NC(=O)C(C)C)nc(C)c2cc1C	83.2%
Cc1ccc2nc(CCc3nc4ccc(C)cc4[nH]3)[nH]c2c1	90.6%
CC(C)OC(=O)CCCCCN1C(=O)CSC1=S	76.9%
O=C(Nc1ccccn1)c1ccc(C(=O)c2ccccc2)cc1	95.9%
CCCCNC(=O)COC(=O)c1cc(Br)ccc1Cl	99.6%
Cc1[nH]n2c(=O)c3c(nc2c1-c1ccccc1)CCCC3	75.9%
